Source: PubChem (National Center for Advancing Translational Sciences (NCATS))
ALOX12 inh: ALOX12 (human) lipoxygenase inhibition; purified 12hLO, xylenol orange hydroperoxide absorbance; Potency, µM (titrated, usually from 108 µM), hits mostly inhibitors; 580,000 tested, 1.1% active; AID 1671190
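Purified human 12hLO at 150 nM in 25 mM Hepes, 0.01% Triton X-100, pH 7.0, preincubated 15 min at room temperature with compound. Reaction started with 40 uM arachidonic acid, 30 min at room temperature. Hydroperoxide measured by Fe-xylenol orange, 573/405 nm absorbance ratio.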
PLK1 PBD inh: inhibitors of human PLK1 polo-box domain binding. Plk1 PBD binding of FITC phosphopeptide, fluorescence polarization. Potency, µM, usual class: inhibitors. 360,000 tested, 2.8% active; also: series mostly up to about 57 µM; nearly all actives have a fitted effect of over 65% in size
Target sequence (P53350 whole entry, looked up, the tested form may be a part): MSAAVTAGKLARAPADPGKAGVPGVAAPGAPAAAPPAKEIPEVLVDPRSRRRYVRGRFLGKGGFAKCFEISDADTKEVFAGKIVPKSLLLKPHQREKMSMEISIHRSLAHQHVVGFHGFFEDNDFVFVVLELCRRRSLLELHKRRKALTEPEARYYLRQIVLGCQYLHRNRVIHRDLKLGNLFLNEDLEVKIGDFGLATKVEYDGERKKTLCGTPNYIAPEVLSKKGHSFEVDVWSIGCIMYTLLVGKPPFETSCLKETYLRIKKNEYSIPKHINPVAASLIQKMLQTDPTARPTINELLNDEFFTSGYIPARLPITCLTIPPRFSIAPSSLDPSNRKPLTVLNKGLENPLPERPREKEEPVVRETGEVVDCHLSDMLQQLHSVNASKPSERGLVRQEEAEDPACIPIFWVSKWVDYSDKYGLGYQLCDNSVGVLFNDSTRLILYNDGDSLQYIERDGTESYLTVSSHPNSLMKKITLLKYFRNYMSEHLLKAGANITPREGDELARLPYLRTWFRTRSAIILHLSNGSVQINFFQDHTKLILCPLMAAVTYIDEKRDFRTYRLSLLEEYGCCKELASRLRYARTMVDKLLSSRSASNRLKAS
VDR inhibitor: vitamin D3 receptor (human) inhibition. P11473. VDR-SRC2-3 peptide fluorescence polarization, 2 h. Potency, µM, hits mostly inhibitors. 400,000 tested, 0.93% active. AID 504847
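FP read-out; VDR + SRC2-3 coactivator peptide; 23 nl compound by pintool; 2 h RT incubation; reagents held at 4 deg C, protected from light.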
Sfp inh: Sfp phosphopantetheinyl transferase inhibition; Q9F4F7; Biochemical Sfp PPTase activity, qHTS; Potency, µM, usual class: inhibitors; 310,000 tested, 3.5% active; AID 1490;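 also: the enzyme is Sfp with the accession as filed and its product quenches rhodamine fluorescence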
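With Hepes-Na pH 7.6 buffer containing 10 mM MgCl2, Sfp (15 nM) modified BHQ-2-YbbR (12.5 uM) using rhodamine-CoA (5 uM). Two reads 30 minutes apart at 525/598 nm yielded each well's rate.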
A number is an active result; 0 = inactive; ? = inconclusive; - = no result given; ! = not active in a repeat; [ ] = remark or other dose. The list is not random: actives were taken first. Their share in the collection is about 4.2%. Calls follow the shape of the dose curve; as a rule, active = well fitted curve in the direction sought with a large enough effect; inconclusive = small, poorly fitted or top-dose-only effect, or another doubt; inactive = no such curve, though single readings can be large; an effect the other way counts as inactive or inconclusive.

SMILES	ALOX12 inh	PLK1 PBD inh	VDR inhibitor	Sfp inh
CCC(Cc1c(I)cc(I)c(O)c1I)C(=O)O (stereo not given)	-	-	32µM	56µM
CCN(CC)c1ccc(NC(=O)c2ccc(Br)o2)cc1	0	0	0	0
O=C(NC1CCCCC1)N1CCNCC1	0	0	?	0
Cc1ccc2nc(Cl)c3nnnn3c2c1	-	15µM	?	0
CC1=C(C(=O)OCc2ccccc2)C(c2ccc([N+](=O)[O-])cc2)NC(=O)N1CCCCCC(=O)O (stereo not given)	?	0	0	44.7µM!
COc1cccc(-c2cc(N(C)Cc3ccco3)ncn2)c1	0	-	44.7µM	0
O=C1C2Sc3[nH]c(=O)sc3C(c3ccccc3)C2C(=O)N1c1ccccc1 (stereo not given)	?	0	0	79.4µM
CC(C)c1cccc(-c2ccc3c(c2)S(=O)(=O)c2cccc(C(=O)O)c2C3=O)c1	0	?	0	-
Cc1noc([C@H]2CCN(C(=O)COc3ccc(F)cc3)C[C@H]2NC(=O)C2CC2)n1	0	-	-	-
Oc1cccc(-c2sc3ccccc3c2-c2ccc(OCCN3CCCCC3)cc2)c1	?	0	-	-
CCOC(=O)c1c(NC(=O)Cn2nc(C(F)F)cc2C(F)F)sc(C)c1C	0	0	0	0
CCCCC[C@@H]1C=C(C(=O)O)[C@H](c2ccc(CC)cc2)N1S(=O)(=O)c1ccc(C)cc1	0	27µM	0	-
O=C(O)c1ccc2c(c1)c1c3n2CCNC3CCC1 (stereo not given)	0	0	0	0
O=C(Nc1ccc(Cl)cc1)c1csc(C(O)c2cccc(OC(F)(F)F)c2)n1 (stereo not given)	14µM	-	-	-
N#Cc1cc2c(nc1SCc1cccnc1)CCCCC2	0	0	0	79µM
COc1cc(/C=C2\C(=N)N3N=CSC3=NC2=O)ccc1OS(=O)(=O)c1ccccc1[N+](=O)[O-]	?	26.7µM	?	0
CC(=O)NC1(C)CCCN(Cc2cccc(-c3ccc4c(ccn4C)c3)c2)C1 (stereo not given)	35µM	-	-	-
C/C=C\C1=C(CO)[C@H](O)[C@H]2O[C@H]2[C@H]1O	-	-	-	0
COc1ccc(NC(=S)N2CCN(C(=O)c3ccco3)CC2)c(OC)c1	0	?	0	40µM
O=C(Nc1ccc(Oc2ccccc2)cc1)c1csc([C@@H]2O[C@H](CO)[C@@H](O)[C@H]2O)n1	0	0	-	-
CCOC(=O)C1CCCCN1Cc1ccc(F)c(Br)c1 (stereo not given)	?	0	0	63µM
O=C(CNC(=O)c1nc[nH]c1C(=O)N1CCNCC1)OCc1ccccc1	?	0	0	-
Nc1nnc(CC(=O)N/N=C/c2ccc(-c3cccc(C(=O)O)c3)o2)s1	0	0	0	40µM
O=C1Nc2ccccc2N=C(c2ccccc2)C1Br (stereo not given)	39.8µM	0	0	44.7µM
COc1ccc(CCNC(=S)NC2CCN(Cc3ccccc3)CC2)cc1	0	30µM	0	?
SMILES	ALOX12 inh	PLK1 PBD inh	VDR inhibitor	Sfp inh
COc1ccc(NC(=O)CCCCC(=O)Nc2ccc(OC)cc2)cc1	0	0	0	0
Cc1cc(C)cc(Oc2coc3c(CN(C)C)c(O)ccc3c2=O)c1	6.3µM	0	0	0
COc1ccc(-c2cc(C(=O)Nc3cc(C)ccc3O)no2)cc1	0	0	0	0
COc1ccc(C2CC(c3cccs3)=Nc3ccccc3S2)cc1 (stereo not given)	0	0	0	22µM
CCC1NC(=S)N(C2CCCCC2)C1=O (stereo not given)	0	0	0	0
COc1ccc(-c2cc(C)nc(SCc3cccc(C(=O)O)c3)n2)cc1	?	0	0	0
O=C(Nc1ccc2c(c1)OCO2)C1CC(c2ccccc2O)=NO1 (stereo not given)	0	0	0	0
COC(=O)N1C(=O)[C@](Cc2ccccc2)(c2ccccc2)N1C(=O)OC	0	15µM	89µM	0
CN1CCc2c(sc3c2C(=O)NC(c2ccc(-c4ccc(Cl)cc4)o2)N3)C1 (stereo not given)	?	0	0	50µM
NC(=S)N/N=C/c1ccc(-c2cc(Cl)ccc2Cl)o1	22µM	0	0	0
CNCCCC12CCC(c3ccccc31)c1ccccc12	0	?	0	89µM!
CCOC(=O)c1c(-c2ccc(-c3ccccc3)cc2)csc1NC(=O)CNCCN(C)C	?	?	0	40µM
N#CCCN(C(=O)c1ccc2c(=O)n3c(nc2c1)CCCCC3)c1ccccc1	0	24µM	0	0
Cc1ccc(C)c(NC(=S)NCCc2ccc(F)cc2)c1	?	?	0	0
CNc1nc(OC)nc(N2CCOCC2)n1	0	0	0	0
CCCC(C)NC(=O)CSc1nc(-c2ccccc2)cn1N (stereo not given)	0	26.7µM	0	0
Cc1nnc(SCC(=O)c2ccc(Cl)cc2)n(N)c1=O	0	0	20µM	?
COc1ccccc1/C=C/CN1CCCC(CO)(Cc2cccc(Cl)c2)C1 (stereo not given)	40µM	0	0	0
N#Cc1ccccc1CN1CCCCC12Cc1ccccc1CNC2=O (stereo not given)	0[6.33 µM]	-	-	-
CC(=O)Nc1ccc(S(=O)(=O)N[C@@H](C)C(=O)OCC(=O)c2ccc(C)cc2)cc1	?	0	0	-
